# Measured values taken from PubChem BioAssay AID687026 (Broad Institute, 2013).
# Measured potencies and affinities stand elsewhere. Active and inactive are the calls of the source. How the calls were made is not given here.
# Experiment: CEM21 cell cytotoxicity, dose response, cytotoxicity control, plate reader, dry powder (AID 687026)
# Details: CEM21 cells cytotoxicity; series mostly up to 35 µM
row,Compound,outcome
1,COc1ccc(S(=O)(=O)NCc2ccncc2)cc1OC,inactive
2,Cc1noc(C)c1S(=O)(=O)Nc1cccc2c1O[C@@H](CN(C)Cc1ccc(C(F)(F)F)cc1)[C@H](C)CN([C@@H](C)CO)C2=O,inactive
3,COc1ccccc1CCNCc1ccc(OC)c(OCc2ccccc2)c1,inactive
4,Cc1noc(C)c1S(=O)(=O)N(C)C[C@@H]1Oc2ccc(NC(=O)Nc3ccccc3)cc2CC(=O)N([C@@H](C)CO)C[C@@H]1C,inactive
5,CCOc1ccc(C)cc1S(=O)(=O)NCc1ccncc1,inactive
6,Cn1c(C(=O)N2CCN(c3nc4ccccc4s3)CC2)cc2sccc21,inactive
7,CCOc1ccc(S(=O)(=O)NCc2ccccc2)cc1,inactive
8,CC1(C)CC(NC(=O)C(=O)Nc2ccc(Cl)cc2)CC(C)(C)N1,inactive
9,C[C@H]1CCCCO[C@@H](CN(C)Cc2ccncc2)[C@@H](C)CN([C@@H](C)CO)C(=O)c2cc(NC(=O)Nc3ccccc3)ccc2O1,inactive
10,O=S(=O)(NCc1ccncc1)c1ccc2c(c1)OCCO2,inactive
11,CCOc1ccc(S(=O)(=O)NCc2ccccn2)cc1,inactive
12,Cc1noc(C)c1S(=O)(=O)Nc1cccc2c1O[C@@H](CN(C)Cc1ccc(C(F)(F)F)cc1)[C@@H](C)CN([C@@H](C)CO)C2=O,inactive
13,CC(=O)Nc1ccc(NC(=O)CN(c2ccc(C34CC5CC(CC(C5)C3)C4)cc2)S(C)(=O)=O)cc1,inactive
14,CCCC#Cc1ccc2c(c1)O[C@@H](CN(C)S(=O)(=O)c1cccc(F)c1)[C@@H](C)CN([C@H](C)CO)S2(=O)=O,inactive
15,Cc1noc(C)c1S(=O)(=O)Nc1cccc2c1O[C@H](CN(C)Cc1ccc(C(F)(F)F)cc1)[C@@H](C)CN([C@@H](C)CO)C2=O,inactive
16,Cc1noc(C)c1S(=O)(=O)Nc1cccc2c1O[C@H](CN(C)Cc1ccc(C(F)(F)F)cc1)[C@H](C)CN([C@H](C)CO)C2=O,inactive
17,CCOc1ccc(OCC)c(S(=O)(=O)NCc2ccncc2)c1,inactive
18,CCCn1nc(C(=O)Nc2ccc3nc(N4CCOCC4)sc3c2)ccc1=O,inactive
19,Cc1ccc(S(=O)(=O)N(C)C[C@@H]2Oc3ccc(NS(=O)(=O)c4c(C)noc4C)cc3CC(=O)N([C@H](C)CO)C[C@@H]2C)cc1,inactive
20,Cc1noc(C)c1S(=O)(=O)Nc1cccc2c1O[C@H](CN(C)Cc1ccc(C(F)(F)F)cc1)[C@@H](C)CN([C@H](C)CO)C2=O,inactive
21,CO[C@@H]1CN(C)C(=O)c2ccc(NC(=O)Nc3cccc(F)c3)cc2OC[C@@H](C)N(C(=O)Nc2cccc(F)c2)C[C@H]1C,inactive
22,Cc1noc(C)c1S(=O)(=O)Nc1cccc2c1O[C@@H](CN(C)Cc1ccc(C(F)(F)F)cc1)[C@H](C)CN([C@H](C)CO)C2=O,inactive
